In the library only some 28% were active in any assay of this set; here they are far more common.
CYP2C9 activ: increases human cytochrome P450 2C9 activity; P11712; recombinant CYP2C9, luciferin-H conversion, luminescence; active compounds read high; factor 1 = untreated enzyme, 0 = blocked; activation factor at 5 µM; 96,000 compounds, 1.4% hits; AID 1024;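 active = activation factor of 2 or more for CYP2C9 at a 5 µM dose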;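 also: 0 = sulfaphenazole-blocked wells and 1 = vehicle-only wells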
Pyk2 oligo antag: blocks oligomerization of human Pyk2 in cells | Q14289 | Q293 cells, Pyk2 FERM NanoBiT luminescence; active compounds read low | z-score (the deposit names both 25 µM and 10 µM) | 99,000 compounds, 0.83% hits;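 active = Z-score of -3 or lower, scaled per plate to the spread of control and sample wells; inactive = z-score above -3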;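 also: negative z-score means lost luminescence so less FERM oligomerization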
Target sequence (Q14289 whole entry, looked up): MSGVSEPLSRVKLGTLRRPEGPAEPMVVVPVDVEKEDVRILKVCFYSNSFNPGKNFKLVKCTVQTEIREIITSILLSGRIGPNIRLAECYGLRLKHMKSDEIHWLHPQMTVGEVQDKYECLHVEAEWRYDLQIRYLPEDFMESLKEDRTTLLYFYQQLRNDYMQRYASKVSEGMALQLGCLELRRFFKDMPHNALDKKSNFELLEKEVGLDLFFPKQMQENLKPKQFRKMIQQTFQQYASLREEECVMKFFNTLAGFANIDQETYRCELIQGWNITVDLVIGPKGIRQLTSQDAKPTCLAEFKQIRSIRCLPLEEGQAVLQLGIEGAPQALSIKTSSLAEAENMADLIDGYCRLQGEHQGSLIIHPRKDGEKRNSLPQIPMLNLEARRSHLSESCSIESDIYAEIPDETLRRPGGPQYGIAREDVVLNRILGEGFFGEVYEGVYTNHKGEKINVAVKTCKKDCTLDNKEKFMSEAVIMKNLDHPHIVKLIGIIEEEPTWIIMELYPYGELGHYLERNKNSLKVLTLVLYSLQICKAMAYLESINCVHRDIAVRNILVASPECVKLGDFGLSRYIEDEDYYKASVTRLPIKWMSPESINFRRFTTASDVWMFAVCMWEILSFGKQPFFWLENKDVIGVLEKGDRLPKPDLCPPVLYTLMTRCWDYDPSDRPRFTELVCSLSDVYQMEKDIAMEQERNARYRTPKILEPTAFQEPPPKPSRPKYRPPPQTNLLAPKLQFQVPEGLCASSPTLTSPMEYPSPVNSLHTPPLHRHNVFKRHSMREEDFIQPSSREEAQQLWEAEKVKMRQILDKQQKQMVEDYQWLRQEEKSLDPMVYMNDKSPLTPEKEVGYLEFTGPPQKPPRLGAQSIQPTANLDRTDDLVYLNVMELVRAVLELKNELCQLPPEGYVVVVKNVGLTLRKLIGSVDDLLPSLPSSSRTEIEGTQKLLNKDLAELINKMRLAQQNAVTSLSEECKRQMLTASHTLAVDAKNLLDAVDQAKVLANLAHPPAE
CYP2C19 inhib: blocks human cytochrome P450 2C19. P33261. CYP2C19 Supersomes, luciferin-H EGE luminescence, 30 min. 96,000 compounds, 21% hits. inhibition, % at 5 µM;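 active = CYP2C19 inhibition above a set limit at 5 µM in the primary screen, cut at about 50% in these data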;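 also: plate controls were negative control wells for no effect and 2.5 mM tranylcypromine positive control for full effect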
CYP2C19 activ: cytochrome P450 2C19 (human) activation | 96,000 tested, under 10 active | P33261 | recombinant CYP2C19, luciferin-H EGE luminescence; active compounds read high; 0 = fully inhibited enzyme, 1 = untreated enzyme | activation factor at 5 µM;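 active = activation factor of at least 2 at 5 µM in the primary screen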;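 also: 0 = wells with 2.5 mM tranylcypromine and 1 = vehicle-only wells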
CYP2C9 inhib: human CYP2C9 inhibition. CYP2C9 Supersomes, luciferin-H conversion, luminescence. inhibition, % at 5 µM. 96,000 compounds, 20% hits;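 active = blocking of liver enzyme CYP2C9 beyond about 50% at 5 µM, limit read from the data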
* = called active by the depositor; x = no result given.

SMILES | CYP2C9 activ | Pyk2 oligo antag | CYP2C19 inhib | CYP2C19 activ | CYP2C9 inhib
Cc1nn(S(=O)(=O)c2cccs2)c(C)c1Sc1ccc([N+](=O)[O-])cc1 | 0.7 | -1.4 | 24 | 0.8 | 28
CCOC(=O)C1CCN(C(=O)COc2ccc(S(=O)(=O)NC(C)C)cc2Cl)CC1 | x | 0.15 | x | x | x
O=c1oc2ccccc2cc1NCc1ccccc1O | 0.8 | x | 59* | 0.4 | 22
O=C(Nc1ccc2nc(-c3ccco3)c(-c3ccco3)nc2c1)N1CCCCCC1 | 1 | x | -2 | 1 | 5
Cc1nc2c3ccccc3[nH]c(=O)n2n1 | x | 0.31 | x | x | x
COc1cc(Cl)ccc1S(=O)(=O)n1nc(C)cc1C | 0.8 | 0.19 | 75* | 0.3 | 15
O=c1cc(CN2CCc3ccccc32)nc2sccn12 | 0.3 | -0.59 | 57* | 0.4 | 67*
COc1ccc(Cl)cc1N1C(=O)C2CCCN2C1c1cccc(F)c1 (stereo not drawn) | 1.4 | x | 54* | 0.5 | -37
COc1ccc(C2N(c3cc(Cl)ccc3OC)C(=O)C3CCCN32)cc1OC (stereo not drawn) | 2* | x | 49 | 0.5 | -96
CCCCCn1c(CCNC(=O)c2cccs2)nc2ccccc21 | 0.1 | -0.26 | 96* | 0 | 92*
CCN1CCN(C(=O)C2CCN(S(=O)(=O)c3cccc4cccnc34)CC2)CC1 | 1.7 | x | -15 | 1.2 | -72
CNS(=O)(=O)c1cccc(C(=O)OCC(=O)NCc2ccccc2)c1 | 2.4* | -0.14 | 13 | 0.9 | -136
CCOC(=O)c1[nH]c2cc(OC)c(OC)cc2c1NC(=O)c1nonc1C | 0.5 | 0.84 | 1 | 1 | 48
O=C1N=C(N2CCCC2)S/C1=C\c1ccccc1 | x | -0.05 | x | x | x
C/C(=N\Nc1cc(Cl)nc(C)n1)c1ccc(C)cc1 | x | 1.1 | x | x | x
COCc1cc(C)n(CC(=O)N/N=C/c2ccc(-c3ccc(Cl)c(C(=O)O)c3)o2)c(=O)c1C#N | x | 0.91 | x | x | x
CC(=O)c1c(C)[nH]c(C(=O)OCC(=O)NCCc2ccc(Cl)cc2)c1C | 0.1 | -0.16 | 87* | 0.1 | 87*
COc1ccc(S(=O)(=O)N2CCSC2c2ccc(OC)c(OC)c2)cc1 (stereo not drawn) | 2* | 0.74 | 63* | 0.4 | -96
O=C(COc1ccccc1)n1nc(-c2ccc(Cl)cc2)nc1NCc1ccco1 | 0.4 | -0.59 | 69* | 0.3 | 55*
Cc1nnc(NC(=O)C2(c3ccccc3)CCOCC2)s1 | 0.8 | -0.07 | 50* | 0.5 | 18
CCOc1ccccc1NC(=O)N1CCC(C(=O)c2ccc(F)cc2)CC1 | 2.5* | -0.23 | 83* | 0.2 | -153
C=CCn1c(SCC(=O)NC(=O)NCc2ccco2)nc2sc(C)c(C)c2c1=O | 0.7 | -1 | 19 | 0.8 | 27
O=C(Nc1cccc(C(F)(F)F)c1)c1cc(-c2ccc(F)cc2)on1 | 3.5* | 1.8 | -18 | 1.2 | -250
Cc1ccccc1CN(c1ccc(C(=O)N2CCCC2)cc1)S(C)(=O)=O | 0.8 | 0.08 | 18 | 0.8 | 21
Cc1cc(C(=O)CSc2n[nH]c(N)n2)c(C)n1-c1ccc(F)cc1 | x | 0.23 | x | x | x
SMILES | CYP2C9 activ | Pyk2 oligo antag | CYP2C19 inhib | CYP2C19 activ | CYP2C9 inhib
COc1ccc(C2(C(=O)NCCCN(C)C)CCOCC2)cc1 | 1.1 | x | -30 | 1.3 | -6
O=C(O)c1ccc(NS(=O)(=O)c2ccc3c(c2)OCCO3)cc1 | 1.2 | x | -17 | 1.2 | -19
CCOc1ccc(Br)cc1S(=O)(=O)N1CCCC1 | x | 0.11 | x | x | x
Clc1ccc(COc2ccccn2)c(Cl)c1 | 0.8 | 0.7 | 87* | 0.1 | 18
Cc1[nH]c2ccccc2c1/C=N/n1cnnc1 | 0.8 | 0.8 | 46 | 0.5 | 20
CCOC(=O)c1ccc(CC2S/C(=C(\C#N)C(C)=O)NC2=O)cc1 (stereo not drawn) | 0.4 | -0.68 | -1 | 1 | 62*
Cc1cccc(Nc2nc(NC(C)C)nc(Oc3ccc(=O)n(C)n3)n2)c1 | 0.5 | -0.18 | 16 | 0.8 | 53*
Cc1cc(O)c2c(-c3ccccc3)cc(=O)oc2c1 | 0.2 | -2 | 52* | 0.5 | 76*
CCOc1cc(C(=S)N2CCCCC2)ccc1OS(=O)(=O)c1ccc(Cl)cc1 | 0.2 | -1 | 72* | 0.3 | 81*
CCCS(=O)(=O)c1c(S(=O)(=O)CCC)c2c(N)cccn2c1C(=O)c1ccccc1 | 0.3 | -0.57 | 40 | 0.6 | 75*
Cn1cccc1/C=N/n1cnnc1 | 1 | -0.29 | 0 | 1 | 0
N#Cc1c(-c2ccccc2)nc(-c2ccccc2)nc1N1CCOCC1 | 1.1 | -0.6 | -11 | 1.1 | -10
O=C(O)Cn1nnn(-c2ccccc2)c1=S | 1.1 | 0.18 | -6 | 1.1 | -12
Cc1ccc(Cl)cc1NC(=O)Cn1cccc1 | 0.9 | -0.42 | 20 | 0.8 | 6
N#Cc1nc(COc2ccc(Br)cc2)oc1N1CCCC1 | 0.4 | -1.5 | 99* | 0 | 65*
O=C(CN(C(=O)c1ccccc1Cl)C1CCCCC1)Nc1ccc(Cl)c([N+](=O)[O-])c1 | 0.2 | -1 | 25 | 0.7 | 75*
CCCN1C(=O)C(Cc2nc3ccccc3c(=O)n2C)c2ccccc21 (stereo not drawn) | 0.7 | -0.79 | 48 | 0.5 | 28
COc1cccc(-c2nc(CS(=O)(=O)CC(=O)NCCCN3CCc4ccccc4C3)c(C)o2)c1 | 0.8 | 0.12 | 10 | 0.9 | 16
COCCN1C=C(C(=O)OC)C(c2ccccc2C(F)(F)F)C(C(=O)OC)=C1 | 0.5 | -1.6 | 40 | 0.6 | 49
COc1ccc(-c2nn(CC(=O)N3CCCCC3)c(=O)c3ccccc23)cc1 | 0.6 | x | -4 | 1 | 43
Cc1nc2ccc(S(=O)(=O)NC(C(=O)NC3CCCC3)C(C)C)cc2s1 (stereo not drawn) | 0.9 | x | 0 | 1 | 14
O=c1c2ccccc2[nH]c(=S)n1CCCN1CCOCC1 | 1 | -0.17 | 60* | 0.4 | 4
C=CCSC1=C(C#N)C(c2ccc(C(C)C)cc2)CC(=O)N1 (stereo not drawn) | 0.2 | x | 74* | 0.3 | 82*
O=C(CSc1nnnn1-c1ccccc1)CC(=O)Nc1ccc(Cl)cc1 | 2.4* | -0.01 | 14 | 0.9 | -140
CN(C)C(=O)COC(=O)c1cc(Cl)cc(Cl)c1N | 1.3 | 1.8 | 26 | 0.7 | -29
CC(=O)c1c(C)[nH]c(C(=O)OCC(=O)Nc2cc(C(F)(F)F)ccc2N2CCOCC2)c1C | 0.4 | 0.96 | 35 | 0.7 | 58*
CCC(=O)Nc1ccc(NC(=O)c2ccco2)c(OC)c1 | 0.7 | 0.22 | -6 | 1.1 | 26
CCn1c(SCC(=O)Nc2oc(-c3ccccc3)c(-c3ccccc3)c2C#N)nnc1-c1ccncc1 | 0.2 | -1.9 | 58* | 0.4 | 78*

Compound activity: PubChem BioAssay, Sanford-Burnham Center for Chemical Genomics
